Reference: the supplement of paper PMC10600219
Where a name gives a salt, the structure may show the parent alone. The full ranking holds about 2,800 compounds; the median of “cell viability relative to vehicle” is about 1.1, and the lowest 2% start at about 0.19. The list comes from a sample in which the lowest values are over-represented; it also holds similar structures and randomly drawn compounds.

Test system: NCI-H2228 parental
Experiment: cell viability relative to vehicle (fraction of vehicle); NCI-H2228 is an ALK-positive lung cancer line and DTP means drug-tolerant persister; higher = less growth inhibition
Details: 100 nM; treatment time 6 days
Procedure, shortened: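 The 3114-agent TargetMol anti-cancer compound library was tested at 100 nM for 6 days on parental NCI-H2228 cells and on persister cells derived with 1000 nM of a targeted drug for 13 days. ATP readout by the CellTiter-Glo 3D Cell Viability Assay gave cell viability relative to DMSO vehicle-treated cells.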

Structure (SMILES)	cell viability
CCNC(=O)c1cc2c(-c3cc(C(C)(C)O)ccc3Oc3c(C)cc(F)cc3C)cn(C)c(=O)c2[nH]1	0.898
C[C@H](NC(=O)CCC(F)(F)F)C(=O)N[C@@H]1C(=O)N(CCO)c2ncccc2-c2ccccc21 [Crenigacestat]	1.05
CC(C)=CCC[C@](C)(O[C@@H]1O[C@H](CO)[C@@H](O)[C@H](O)[C@H]1O)[C@H]1CC[C@]2(C)[C@@H]1[C@H](O)C[C@@H]1[C@@]3(C)CC[C@H](O[C@@H]4O[C@H](CO)[C@@H](O)[C@H](O)[C@H]4O[C@@H]4O[C@H](CO)[C@@H](O)[C@H](O)[C@H]4O)C(C)(C)[C@@H]3CC[C@]12C [Ginsenoside Rd]	1.18
C=CC(=O)Nc1ccc(CN2C(=O)N(c3cc(OC)cc(OC)c3)Cc3cnc(Nc4ccc(N5CCN(C)CC5)cc4)nc32)cc1	0.858
OC[C@H]1O[C@@H](Oc2ccc3c(c2)OC[C@H]2c4cc5c(cc4O[C@@H]32)OCO5)[C@H](O)[C@@H](O)[C@@H]1O [Trifolirhizin]	1.02
O=c1cc(N2CCOCC2)oc2c(-c3ccc4c(c3)OCCO4)csc12	1.14
Nc1ccccc1NC(=O)CCCCCCC(=O)Nc1ccccc1	1.09
Cc1c[nH]c2nc(Nc3ccc(N4CCN(C)CC4)c(F)c3)nc(-c3cccc(CC#N)c3)c12	0.777
Cc1ncc(CCCN(C)C)cc1Nc1ncc2c(n1)-c1ccc(C(F)(F)F)cc1NC(=S)C2	0.178
C=C(C)[C@@H]1CC[C@]2(C)[C@H](CC=C3[C@@H]4[C@@H](C)[C@H](C)CC[C@]4(C)CC[C@]32C)[C@@]1(C)CCC(=O)O [Roburic acid]	1.08
CC1=C[C@]2(O)O[C@@]3(CC2=C(C)C)[C@@H](C)CC[C@@H]13 [Curcumenol]	1.1
CC(=O)O[C@@H]1C[C@H](O)[C@@]23CO[C@@H](O)[C@]1(C)[C@@H]2C[C@@H](O)[C@]1(C)[C@@H]3C(=O)[C@H](OC(C)=O)[C@@]2(C)[C@H](c3ccoc3)C[C@H]3O[C@]321 [Toosendanin]	0.147
CC(=O)O[C@H]1CC(=O)OC(C)(C)[C@@H]2CC(=O)[C@]3(C)[C@H](CC[C@@]4(C)[C@@H](c5ccoc5)OC(=O)[C@H]5O[C@]543)[C@@]12C [Nomilin]	1.13
CC(C)=CCC(OC(=O)C=C(C)C)C1=CC(=O)c2c(O)ccc(O)c2C1=O (stereo not drawn) [beta, beta-dimethylacrylshikonin]	1.03
CC1(C)CC[C@]2(C(=O)O)CC[C@]3(C)C(=CC[C@@H]4[C@@]5(C)CCC(=O)C(C)(C)[C@@H]5CC[C@]43C)[C@@H]2C1 [Oleanonic Acid]	1.12
O=C(NC1CCOCC1)c1ccc(-c2cc(-c3c[nH]nc3-c3ccccn3)ccn2)cc1	1.01
COCCN1CCN(Cc2ccc(-c3n[nH]c4c3C(=O)c3c(NC(=O)NN5CCOCC5)cccc3-4)cc2)CC1	0.253
O=C(Nc1c[nH]nc1-c1nc2ccc(CN3CCOCC3)cc2[nH]1)NC1CC1	0.106
CCCCCCCCNc1cc(=O)[nH]c(=O)[nH]1	1.01
CCC(=O)Oc1ccc2c(c1)CCC1C2CCC2(C)C(OC(=O)CC)CCC12 (stereo not drawn) [17-Beta-Estradiol-3,17-Dipropionate]	1.24

Structure (SMILES)	cell viability
CCCOc1ccc(CCc2nc3cc(-c4c(C)noc4C)ccc3n2CCN2CCOCC2)cc1 [PF-CBP1 hydrochloride]	1.06
O=C(Nc1ccc(OC(F)(F)Cl)cc1)c1cnc(N2CC[C@@H](O)C2)c(-c2cc[nH]n2)c1 [Asciminib]	1.11
NC(=O)Cc1cc[nH]n1 [1H-Pyrazole-3-acetamide]	0.268
CONC(=O)Nc1ccc(-c2sc3c(c2CN(C)Cc2ccccc2)c(=O)n(-c2ccccc2)c(=O)n3Cc2c(F)cccc2F)cc1 [Sufugolix]	0.979
CNS(=O)(=O)c1ccccc1Nc1nc(Nc2ccc(N3CCN(C)CC3)cc2OC)ncc1Cl [ALK inhibitor 2]	0.448
COc1cc(N2CCC(N3CCN(C)CC3)CC2)ccc1Nc1ncc(Cl)c(Nc2ccccc2S(=O)(=O)C(C)C)n1	0.421
CN1CCN(Cc2ccc(Nc3ncc(Cl)c(Nc4ccccc4S(=O)(=O)N(C)C)n3)cc2)CC1	0.0869
O=C(/C=C/c1ccc(O)cc1)C1=C(O)C(O)([C@@H]2O[C@H](CO)[C@@H](O)[C@H](O)[C@H]2O)C(O)=C([C@@H]2O[C@H](CO)[C@@H](O)[C@H](O)[C@H]2O)C1=O (stereo not given in full) [Hydroxysafflor yellow A]	1.07
CCOCc1nc2c(N)nc3ccccc3c2n1CC(C)(C)O [Resiquimod]	1.06
O=C(Nc1cccc(-c2ccccc2)c1)OC1CCCCC1	1.01
COc1ccc(CCc2cc(OC)c(OC)c(OC)c2)cc1O [Erianin]	0.335
CCNC(=O)c1noc(-c2cc(Cl)c(O)cc2O)c1-c1ccc(OC)cc1	0.237
CCNC(=O)c1noc(-c2cc(C(C)C)c(O)cc2O)c1-c1ccc(CN2CCOCC2)cc1 [Luminespib]	0.0552
O=C(Nc1ccc(CN2CCOCC2)cc1)c1ccc(-c2cccc(Cl)c2)o1	0.775
CC1(C)CC[C@]2(C(=O)O)CC[C@]3(C)C(=CC[C@@H]4[C@@]5(C)CC[C@H](O[C@@H]6O[C@H](C(=O)O)[C@@H](O)[C@H](O[C@@H]7OC[C@@H](O)[C@H](O)[C@H]7O)[C@H]6O)C(C)(C)[C@@H]5CC[C@]43C)[C@@H]2C1 [Momordin Ic]	1.1
C[C@@]1(CO)C[C@@H](O)C[C@@]2(C)[C@@H]3CC[C@](C)([C@@H](O)CO)C=C3CC[C@H]12 [Kirenol]	1.1
Cc1c(CN2CCN(c3cccc(C(F)(F)F)c3)CC2)cc(-c2ccccc2)n1NC(=O)c1ccncc1 [Sudoterb free base]	1.05
Cc1ccc([N+](=O)[O-])cc1S(=O)(=O)N(C)/N=C/c1cnc2ccc(Br)cn12	0.165
Cc1ccc([N+](=O)[O-])cc1S(=O)(=O)N(C)/N=C/c1cnc2ccc(Br)cn12 [PIK-75  hydrochloride]	0.153
Cc1ccccc1C(C(=O)NC1CCCCC1)N(C(=O)Cn1cnc2ccccc21)c1cccc(F)c1 (stereo not given)	1.19
